High-throughput results from PubChem.
Compounds with a hit are over-represented: about 4.9% of the library has one in this group of screens.
Beta cell apopt: inhibitors of cytokine-induced beta cell apoptosis, primary screen, luminescence; INS-1E cytokine-induced death, ATP luminescence, 48 h; percent of positive-control rescue, neutral wells zero; protection from apoptosis, % (concentration not given with the values); 0.8% of 300,000 active;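 active means Every replicate reaches about 75%, or at least half do and their mean reaches it too, limit read from the data; inconclusive means At least half of replicates reach the limit but their mean does not; inactive means Under half of replicates reach the limit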;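 further: higher means more ATP so stronger rescue from cytokine killing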
Mdm2-MdmX inh: inhibitors of human Mdm2-MdmX association, primary screen, cell-based, luminescence, split luciferase, SaOS-2, uHTS. inhibition, % at 8 µM. SaOS-2 split-luciferase Mdm2/MdmX complementation. AID 485346, 2010. 3% of 330,000 active;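 active means inhibition of at least 50% at 8 µM in the primary screen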
PP5 primary: PP5 phosphatase inhibitors, primary screen, biochemical, fluorescence; Serine/threonine-protein phosphatase 5 (Homo sapiens), P53041; purified PP5c, OMFP substrate fluorescence; inhibition, % at 6.7 µM; 0.18% of 320,000 active;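 active means inhibition above the campaign's mean inhibition across all tested compounds plus 3 SD, cut at about 9.5% in these data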
CSC inhib: cancer stem cell viability inhibitors, primary screen, luminescence | cancer stem cell-like cells viability | inhibition, % at 7.5 µM | AID 2717, 2010 | 1.1% of 300,000 active; in the data active means inhibition above about 75%; inconclusive means no clear call, values can overlap the other calls; tested in HMLE shEcad cells
Calb FLC: C. albicans growth inhibition with fluconazole, primary screen, CaCi-2 strain, Alamar Blue fluorescence | C. albicans CaCi-2 (fluconazole-resistant clinical isolate) + fluconazole, 48 h | 0.57% of 300,000 active | AID 1979, 2009 | growth inhibition, % (no concentration beside the values);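 active means growth inhibition above about 58% in most replicates, limit read from the data, passing the limit was not always enough; inconclusive means exactly half the replicates above a set limit; inactive means most replicates below a set limit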;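 further: all wells also contain fluconazole at 8 µg/ml as a sub-toxic cotreatment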
PP1 counter: PP1-alpha phosphatase inhibitors, primary screen, counter-screen for PP5 inhibitor project, biochemical, fluorescence, OMFP substrate, single point; AID 2235, 2010; inhibition, % at 6.7 µM; purified PP1alpha; 0.9% of 320,000 active; Serine/threonine-protein phosphatase PP1-alpha catalytic subunit (Homo sapiens), P62136;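 active means inhibition above the mean inhibition of all tested compounds plus 3 SD, computed separately for each screening campaign, cut at about 15% in these data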
Target sequence (P62136 whole entry, looked up): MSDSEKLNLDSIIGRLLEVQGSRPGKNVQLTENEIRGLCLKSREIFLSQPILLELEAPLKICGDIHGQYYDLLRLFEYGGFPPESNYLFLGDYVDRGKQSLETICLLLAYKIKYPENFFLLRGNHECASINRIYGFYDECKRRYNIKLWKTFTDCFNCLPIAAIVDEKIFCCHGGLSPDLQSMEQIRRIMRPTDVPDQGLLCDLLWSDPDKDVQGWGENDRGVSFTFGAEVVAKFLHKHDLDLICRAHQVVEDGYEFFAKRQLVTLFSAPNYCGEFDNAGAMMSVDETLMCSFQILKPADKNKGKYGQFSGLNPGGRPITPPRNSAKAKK
Mdm2-MdmX conf: Mdm2-MdmX complex disruptors, retested hits, confirmation, luminescence, single concentration; inhibition, % at 8 µM; 55% of 10,000 active; shares compounds with Mdm2-MdmX inh; Mdm2-MdmX binding, luminescent assay; in the data active means inhibition above about 40%
Full FLuc ctr: full-length luciferase signal inhibition, confirmation, counter-screen for Mdm2/MdmX interaction inhibitor project, cell-based, single concentration, SaOS-2 | shares compounds with Mdm2-MdmX inh | SaOS-2 full-length luciferase counterscreen, luminescence | inhibition, % at 8 µM | 77% of 6,200 active;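 active means mean inhibition at 8 µM reaching about 37%, which flags the compound as non-specific, limit read from the data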;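 further: p53-null SaOS-2 cells with luciferase driven by a doxycycline-inducible promoter; compound on cells about two nights before reading with doxycycline added after day one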
Each line names hits and unclear results; the compound was inactive in the other large screens (follow-up assays come after a bar, where shown).

CCC(=O)Nc1cccc(C(=O)OC)c1	none
O=Cc1c[nH]c2cccc(OCc3ccccc3)c12	Mdm2-MdmX inh 57 (no result: Beta cell apopt, PP5 primary, CSC inhib, Calb FLC, PP1 counter) | Mdm2-MdmX conf 53 | Full FLuc ctr 64
CCCC(NC(=O)C(C)N1CCN(S(=O)(=O)c2ccccc2)CC1)c1ccccc1 (stereo not drawn)	none (no result: Calb FLC)
O=C(COC(=O)C1CCC(N2C(=O)C3C4CCC(C4)C3C2=O)CC1)c1ccc(F)cc1 (stereo not drawn)	none
CC[n+]1c(/C=C2\C=C(C)CC(C)(C)C2)sc2ccccc21	none
CCN(CC)C(=O)CN1C(=O)/C(=C/c2ccccc2)SC1=S	Mdm2-MdmX inh 63 | Mdm2-MdmX conf 45 | Full FLuc ctr inactive
CCOc1ccc2nc(-c3ccccc3)nc(SCC(=O)Nc3ncc(C)s3)c2c1	Mdm2-MdmX inh 75 | Mdm2-MdmX conf inactive
CCN1C(=O)/C(=C/c2nc3ccccc3c(=O)n2-c2ccccc2)c2ccccc21	Mdm2-MdmX inh 83 | Mdm2-MdmX conf 49 | Full FLuc ctr 57
Cc1cccc(C(=O)Nc2cccc(C(=O)N/N=C/c3ccncc3)c2)c1	none
COc1cc(/C=N/NC(=O)c2cc(-c3ccccc3)nc3ccccc23)cc(OC)c1O	none
COc1cccc(CN2CCC(N(CCc3ccccc3)Cc3ccccc3)CC2)c1OC	Beta cell apopt 113, Mdm2-MdmX inh 61, CSC inhib 77 | Mdm2-MdmX conf inactive
COc1cc2[nH]c(=O)n(CCCCCC(=O)N3CC=C(c4ccccc4)CC3)c(=O)c2cc1OC	Mdm2-MdmX inh 59 | Mdm2-MdmX conf inactive
COc1ccc(-c2cc(C)no2)cc1S(=O)(=O)NCC1CCN(Cc2cc(C)ccc2C)CC1	Mdm2-MdmX inh 60.9 | Mdm2-MdmX conf inactive
COc1cc2c(cc1NC(=O)CN(C)Cc1ccc(OC)c(OC)c1)oc1ccccc12	Mdm2-MdmX inh 51 (no result: CSC inhib) | Mdm2-MdmX conf 59 | Full FLuc ctr 58
CC(=O)Nc1ccc(NC(=S)NC(=O)c2oc3ccccc3c2C)cc1	Mdm2-MdmX inh 62.4 | Mdm2-MdmX conf inactive
Cc1c(C(=O)NCCC2=CCCCC2)oc2ccc(S(=O)(=O)N3CCOCC3)cc12	Mdm2-MdmX inh 54 (no result: Calb FLC) | Mdm2-MdmX conf inactive
O=C(CN1C(=O)c2ccccc2S1(=O)=O)NCc1ccccc1Cl	none (no result: Beta cell apopt)
CCOc1ccccc1N(CC(=O)Nc1ccccc1F)S(=O)(=O)c1ccccc1	none
COc1ccc(-c2oc3ccccc3c2C#CC(C)(C)O)cc1	none (no result: Calb FLC)
COn1c2c(c3c4nonc4ccc31)CCCC2	Mdm2-MdmX inh 59 | Mdm2-MdmX conf 47 | Full FLuc ctr 55
CCOc1ccc(-c2nnc(N3CCCCC3)c3ccccc23)cc1	Mdm2-MdmX inh 62 | Mdm2-MdmX conf inactive
CCCCn1c(SCC(=O)N2c3ccccc3Sc3ccccc32)nc2c1c(=O)n(C)c(=O)n2C	Mdm2-MdmX inh 59 | Mdm2-MdmX conf inactive
Cc1ccc(S(=O)(=O)N2CCN(C(=O)CSC3CCCC3)CC2)c(C)c1	Mdm2-MdmX inh 55.2 | Mdm2-MdmX conf inactive
COc1ccc2c(-c3cnc(N4CCOCC4)nc3)c(-c3ccc(S(C)(=O)=O)cc3)sc2c1	Mdm2-MdmX inh 68 (no result: PP5 primary, Calb FLC, PP1 counter) | Mdm2-MdmX conf inactive
COc1ccc(/C(C)=N/NC(=O)CNC(=O)/C=C\c2ccco2)cc1	none
O=C(Nc1ccc(S(=O)(=O)Nc2nccs2)cc1)c1ccccc1OC(F)F	none (no result: CSC inhib, Calb FLC)
O=C(c1cccc([N+](=O)[O-])c1)N1CCOCC1	none
CCOc1ccc(C(=O)NCC(=O)N2CCCCCCC2)cc1	none (no result: Calb FLC)
CN1CCN(Cc2c(C(=O)N/N=C/c3cccc(Br)c3)nnn2-c2nonc2N)CC1	Mdm2-MdmX inh 84 | Mdm2-MdmX conf inactive
COC(=O)c1sc(NC(=O)c2cc(-c3ccccc3)nc3ccccc23)c(C#N)c1C	Mdm2-MdmX inh 95 | Mdm2-MdmX conf 92 | Full FLuc ctr inactive
Nc1[nH]n2c(=O)c3c(nc2c1N=Nc1ccc(Cl)cc1)CCCC3	Mdm2-MdmX inh 52.8 | Mdm2-MdmX conf inactive
O=C(CC1C(=O)NCCN1Cc1ccccc1C(F)(F)F)NCCc1ccccn1 (stereo not drawn)	none
CCN(CC)C(=O)c1ccccc1NC(=O)c1cccc(S(=O)(=O)N(CC)CC)c1	none
CC(C)COc1cccc(C(=O)N(C)CC(=O)Nc2cccc3ccccc23)c1	none (no result: PP5 primary, Calb FLC, PP1 counter)
CCN1CCN(c2ccc(S(=O)(=O)N3CCOCC3)cc2NC(=O)/C=C/c2ccc([N+](=O)[O-])cc2)CC1	Mdm2-MdmX inh 100 (no result: CSC inhib) | Mdm2-MdmX conf 48 | Full FLuc ctr 64
CCC/C(=N/NC(=O)c1ccccc1Cl)c1ccccc1	none
CCN1C(=C(C#N)C#N)C=Cc2cc(C)ccc21	none
CC1(C)CC(=O)C2=C(C1)N=c1s/c(=C/c3ccc(F)c(F)c3)c(=O)n1C2c1ccc(F)cc1 (stereo not drawn)	none
Cc1onc(-c2ccc(Cl)cc2)c1-c1ccnn1S(=O)(=O)c1cccc(C(F)(F)F)c1	none
COc1ccc(/C=C/C(=O)OCC(=O)Nc2cccc(S(=O)(=O)NC3=NCCCCC3)c2)cc1	none (no result: PP5 primary, Calb FLC, PP1 counter)
Nc1nc(/C=C/c2ccc(F)cc2)nc(-c2ccccc2O)n1	none
COc1cc(-c2noc(C)c2-c2ccc3[nH]ccc3c2)cc(OC)c1OC	Mdm2-MdmX inh 82.0 | Mdm2-MdmX conf 77.2 | Full FLuc ctr 53.7
COC(=O)Cc1csc(Nc2ccc(F)c(Cl)c2)n1	none
CCOc1ccccc1-c1ccc(C(=O)NCc2ccccc2)o1	none
CC1CC(N(C(=O)c2ccc(Cl)cc2)c2ccccc2)c2ccccc2N1C(=O)c1ccco1 (stereo not drawn)	Mdm2-MdmX inh 50.2 | Mdm2-MdmX conf inactive
